# The panel holds about 83,000 compounds, 20% with a hit somewhere; the sample as a whole holds those more often.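 How to read the values: 0–100, growth inhibition (40 = 60% inhibited); 0, no net growth; -100 to 0, cell death (-40 = 40% of starting cells died; -100 = all dead).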 Values without a mark were called inactive. Activity calls are given as the source filed them.
# System: SW-620 colon
# Test: NCI-60 one-dose screen, 48 h (100 = growth as untreated, 0 = no growth, -100 = all killed)
# Settings: 10 µM unless noted
# Protocol: Growth inhibition of the SW-620 human tumor cell line is measured as a screen for anti-cancer activity. Cells are grown in 96 well plates and exposed to the test compound for 48 hours. Compounds are tested at a single concentration, which is 10^-5 M for most compounds. The reported endpoint is percent growth (GI% or GIPRCNT), where numbers from 0 - 100% represent growth inhibition, and numbers from -100% - 0 represent cell death. For example, a value of 40 represents 60% growth inhibition. A value of 0 means no net growth occurred over the course of the experiment. A value of -40 indicates 40% of cells at the beginning of the experiment died by the end of the experiment. A value of -100 means all cells are dead at the end of the experiment.
# NCI-60 Human Tumor Cell Lines Screen was performed using the standard one-dose NCI protocol, which is described in more detail at https://dtp.cancer.gov/discovery_development/nci-60/default.htm.
# Compounds with GIPRCNT values below 10 were considered active. Activity score was based on GIPRCNT using the following formula: […]
# Score is 0 for GIPRCNT values of 100 or above, 50 for GIPRCNT values of 0, and 100 for GIPRCNT values of -100.
row,SMILES,growth
1,Fc1ccc(Cc2ccc(F)cc2)cc1,99.1%
2,CC[C@H](CO)Nc1nc(NCc2ccccc2)n2ncc(C(C)C)c2n1,1.96% (active)
3,NS(=O)(=O)N(c1cc(C(F)(F)F)cc(C(F)(F)F)c1)C1CCN(Cc2ccc(F)cc2)CC1,63.8%
4,CC(C)n1cc2c(N)ncnc2n1,110%
5,O=C(O)c1c([N+](=O)[O-])cnc2ccccc12,101%
6,O=C(Nc1ccc(Oc2ccc(F)cc2)c(Cl)c1)c1cccnc1,92.7%
7,CCOC(=O)c1nc(Nc2cc(C)[nH]n2)c2ccccc2n1,104%
8,COc1cccc(-c2nc3sccn3c2-c2ccnc(NCCCNS(=O)(=O)c3ccccc3)c2)c1,59%
9,CC1=NNC(=O)C1C (stereo not given),98%
10,COc1ccc(C2CC(=O)Nc3c2c(C)nn3-c2nc3ccccc3[nH]2)cc1 (stereo not given),48.2%
11,O=C1NC(=O)C(CC(=O)n2c(-c3ccccc3)nc3ccccc32)C(=O)N1,104%
12,CC(=O)OCC1OC(OC2=C(CC=C(Cl)Cl)C(=O)c3ccccc3C2=O)C(OC(C)=O)C(OC(C)=O)C1OC(C)=O (stereo not given),22.9%
13,CC1(C)CC(C(=O)OCCCCCCCCCCC[P+](c2ccccc2)(c2ccccc2)c2ccccc2)C(C)(C)N1O (stereo not given),-81% (active)
14,COc1ccc(S(=O)(=O)NCCNc2nccc(-c3c(-c4cccc([N+](=O)[O-])c4)nc4sccn34)n2)cc1,128%
15,CCOC(=O)c1c2c(n3ccc(NC(=O)CCN(CC)CC)cc13)C(=O)c1ncccc1C2=O,49.3%
16,COc1ccc(C(=O)COc2ccc(/C=C3\Oc4ccc(Cl)cc4C3=O)cc2)cc1,83.6%
17,CCOC(=O)c1cnc2cc(Cl)c(F)cc2c1Nc1cccc(NS(C)(=O)=O)c1,94.1%
18,CCCCN(CCCC)CCC(C)(O)c1cc2ccccc2c2ccccc12 (stereo not given),69.5%
19,Oc1ccc(Nc2nccc(-c3ccc4ccccc4c3)n2)cc1,31.8%
20,CCCCCCCCCCCCCCCC(=O)OCC1OC(n2cnc3c(=S)nc(N)[nH]c32)C(OC(=O)CCCCCCCCCCCCCCC)C1OC(=O)CCCCCCCCCCCCCCC (stereo not given),78.6%

row,SMILES,growth
1,O=[N+]([O-])c1c(F)cccc1Nc1cccc(F)c1,108%
2,COc1ccc2nc3cc(Cl)ccc3c(NCCNCC(O)CO)c2c1 (stereo not given),15.2%
3,CC(=O)O[C@H]1CC[C@]2(C)[C@H]3CC[C@@H]4[C@H]5[C@H](C(C)C)CC[C@]5(C(=O)OCC(CO)(CO)N=C(N)N)CC[C@@]4(C)[C@]3(C)CC[C@H]2C1(C)C,-71.5% (active)
4,Oc1ccccc1N=Cc1c(O)ccc2ccccc12,85.7%
5,Nc1ccc(Nc2nccc(-c3ccc4ccccc4c3)n2)cc1,33.1%
6,CCN(CC)c1ccc(/C=C/C2=[N+](C)c3ccccc3C2(C)C)cc1,15.4%
7,O=C1c2c[n+](Cc3ccccc3)ccc2-c2nc3ccccc3c3ccnc1c23,-12.9% (active)
8,Brc1cccc(-c2cc(-c3ccc4c(c3)OCCO4)[nH]n2)c1,28.7% [25 µM]
9,CCN(CC)CC(O)CNc1c2ccc([N+](=O)[O-])cc2nc2cc(OC)c(OC)cc12 (stereo not given),4.13% (active)
10,CCCCCC(=O)N(CCCC)CCCC,117%
11,CN1Cc2c(cc(CN3CCCCC3)n2C)C(c2ccc(Br)cc2)C1 (stereo not given),90.8%
12,O=C(Cn1cc(CN2C(=O)c3ccccc3S2(=O)=O)nn1)Nc1ccc([N+](=O)[O-])cc1Cl,98.1%
13,NC(CC(=O)O)C(=O)OCc1ccccc1 (stereo not given),107%
14,CN(C)c1ccc(/C=C\C2=[N+](C)c3ccccc3C2(C)C)cc1,10.3%
15,CC[C@H](Nc1cc(C)nc(N)n1)c1nc2cccc(NCc3ccc(C(=O)NO)cc3)c2c(=O)n1-c1ccccc1,-10.8% (active)
16,O=c1c(/C=C/c2ccco2)nnc(SCCN2CCOCC2)n1/N=C/c1ccc([N+](=O)[O-])cc1,104%
17,CCCCCCCCCC(=O)Oc1ccc(/C(=C(/C)Cc2cccc(OC)c2)c2ccc(OCCN(C)C)cc2)cc1,104%
18,CC(C)(C)n1cc(-c2ccnc(NCCNS(=O)(=O)c3ccccc3)c2)c(-c2cccc(O)c2)n1,16.2%
19,O=S(=O)(NCCCNc1cc(-c2cn(-c3ccccc3)nc2-c2cccc(O)c2)ccn1)c1ccccc1,25.5%
20,COc1ccc(C(=O)/C=C/c2c(Cl)c3c(c(OC)c2Cl)OCC(=O)N3)cc1,17.7%

# — PubChem BioAssay (NCI)
